# Where “and” joins values, the source holds several entries; their conditions need not be identical. Identical values can stand only once. Records with an inconclusive call do not appear. Unmarked numbers belong to inactive results. Calls of active or inactive are those of the source. Calls come from the whole dose curve; as a rule, active = well fitted inhibition curve with a large enough effect; inconclusive = small, poorly fitted or top-dose-only effect; inactive = flat fitted curve, though single readings scatter.
# What was measured:
# [1] = Drug repurposing screens with cells derived from glioblastoma tumor samples (AID 1345199); conditions: GBM patient neurospheres viability, ATP luminescence, 48 h; note: nearly all actives have a fitted effect of over 40% in size
# How it was run: (§1)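 Four patient lines of CD133+ GBM neurospheres were screened at several concentrations; hits were retested in those lines plus three slower-growing GBM lines, using 48-hour treatment and ATP-based viability.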
# astro = control astrocytes; test: as above; conditions: viability, ATP luminescence, 48 h; series mostly up to 45.9 µM
# How it was run: as §1
# [2] = at 45.9 µM (top of the series), tumour line B
# [3] = at 45.9 µM (top of the series), tumour line D
# [4] = at 46.1 µM (top of the series), tumour line C
# [5] = at 20 µM (top of the series), tumour line C
# [6] = at 46 µM (top of the series), tumour line A
# [7] = at 21.2 µM (top of the series), tumour line B
# [8] = at 21.2 µM (top of the series), tumour line D
# % is set by controls: 0 for no effect and ±100 for the full control effect; potency is the fitted concentration of half-maximal effect.
smiles,measurement,setting,value
NC(=O)[C@H]1O[C@@H](O)[C@H](O)[C@@H](O)[C@@H]1O,"activity, negative = cell killing",[1]; [2],-7.58%
same,"activity, negative = cell killing",[1]; [3],-15.7%
same,"activity, negative = cell killing",[1]; [4],-23.5%
same,Potency,astro,inactive
COc1ccc(/C=C/C(=O)O)cc1,"activity, negative = cell killing",[1]; [2],6.24%
same,"activity, negative = cell killing",[1]; [3],-5.33%
same,"activity, negative = cell killing",[1]; [4],9.31%
same,Potency,astro,inactive
O=C[C@H](O)[C@@H](O)[C@@H](O)[C@H](O)CO,"activity, negative = cell killing",[1]; [2],-11.6%
same,"activity, negative = cell killing",[1]; [3],0.16%
same,"activity, negative = cell killing",[1]; [4],10.2%
same,Potency,astro,inactive
C(=C\c1ccncc1)/c1ccccc1,"activity, negative = cell killing",[1]; [2],-13.9% and -17.3%
same,"activity, negative = cell killing",[1]; [3],-13.7% and -5.95%
same,"activity, negative = cell killing",[1]; [4],-11.5%
same,Potency,astro,inactive
CCOC(=O)Cc1ccc(-c2ccccc2)cc1,"activity, negative = cell killing",[1]; [2],-6.74%
same,"activity, negative = cell killing",[1]; [3],-7.57%
same,"activity, negative = cell killing",[1]; [4],36.2%
same,Potency,astro,inactive
CC(C)(C)NC[C@H](O)COc1ccccc1C1CCCC1,"activity, negative = cell killing",[1]; [5],19%
same,Potency,[1]; tumour line A,4.47 µM (active)
same,Potency,[1]; tumour line D,12.6 µM (active)
same,Potency,astro,inactive
CC(C)C1=CC2=CC[C@@H]3[C@](C)(CCC[C@@]3(C)C(=O)O)[C@H]2CC1,"activity, negative = cell killing",[1]; [2],-3.87%
same,"activity, negative = cell killing",[1]; [3],2.46%
same,"activity, negative = cell killing",[1]; [4],-9.17%
same,Potency,astro,inactive
CCCCC[C@H](O)/C=C/[C@H]1[C@H](O)CC(=O)[C@@H]1C/C=C\CCCC(=O)O,"activity, negative = cell killing",[1]; [2],-2.11%
same,"activity, negative = cell killing",[1]; [3],-17.7%
same,"activity, negative = cell killing",[1]; [4],-15.8%
same,Potency,astro,inactive
COc1ccc(/C=N/NC(=O)c2ccncc2)c(C(=O)O)c1OC,"activity, negative = cell killing",[1]; [2],-18.2%
same,"activity, negative = cell killing",[1]; [3],8.03%
same,"activity, negative = cell killing",[1]; [6],-30.2%
same,Potency,astro,inactive
CC1CCCC(C)N1NC(=O)c1ccc(Cl)c(S(N)(=O)=O)c1 (configuration not stated),"activity, negative = cell killing",[1]; [5],-19.6%
same,"activity, negative = cell killing",[1]; [7],-10.8%
same,"activity, negative = cell killing",[1]; [8],-17.6%
same,Potency,astro,inactive
CC[C@H]1OC(=O)[C@H](C)[C@@H](O[C@H]2C[C@@](C)(OC)[C@@H](O)[C@H](C)O2)C(C)[C@@H](O[C@@H]2O[C@H](C)C[C@H](N(C)C)[C@@H]2O)[C@](C)(OC)C[C@@H](C)C(=O)[C@H](C)[C@@H](O)[C@]1(C)O (some centres not stated),"activity, negative = cell killing",[1]; [2],-10.3%
same,"activity, negative = cell killing",[1]; [3],-27.7%
same,"activity, negative = cell killing",[1]; [4],2.27%
same,Potency,astro,inactive
CC/C=C\C/C=C\C/C=C\C/C=C\C/C=C\C/C=C\CCC(=O)O,"activity, negative = cell killing",[1]; [2],-3.27%
same,"activity, negative = cell killing",[1]; [3],-12.5%
same,"activity, negative = cell killing",[1]; [4],-20.7%
same,Potency,astro,inactive
CCN(CC)CCOC(=O)c1cccnc1,"activity, negative = cell killing",[1]; [2],-9.24%
same,"activity, negative = cell killing",[1]; [3],9.6%
same,"activity, negative = cell killing",[1]; [4],-9.84%
same,Potency,astro,inactive
CNC(=O)[C@H](Cc1c[nH]c2ccccc12)NC(=O)[C@@H](CC(=O)NO)CC(C)C,"activity, negative = cell killing",[1]; [2],-23.5%
same,"activity, negative = cell killing",[1]; [3],-19.3%
same,"activity, negative = cell killing",[1]; [4],-23.8%
same,Potency,astro,inactive
COc1cc(S(C)=O)ccc1-c1nc2ncccc2[nH]1 (configuration not stated),"activity, negative = cell killing",[1]; [2],-1.29%
same,"activity, negative = cell killing",[1]; [3],-12%
same,"activity, negative = cell killing",[1]; [4],-12.6%
same,Potency,astro,inactive
CCCCCCCCCCCCCCCCCCCCCC(=O)Nc1ccn([C@@H]2O[C@H](CO)[C@@H](O)[C@@H]2O)c(=O)n1,"activity, negative = cell killing",[1]; [2],-14.5%
same,"activity, negative = cell killing",[1]; [3],-7.79%
same,"activity, negative = cell killing",[1]; [4],-16.8%
same,Potency,astro,inactive
O=C1CC[C@@H](C(=O)N[C@H]2C[C@@H]2c2ccccc2)N1,"activity, negative = cell killing",[1]; [2],-8.87%
same,"activity, negative = cell killing",[1]; [3],-2.23%
same,"activity, negative = cell killing",[1]; [4],4.74%
same,Potency,astro,inactive
CC(=NCc1ccccc1)c1ccccc1O,"activity, negative = cell killing",[1]; [2],-12.5%
same,"activity, negative = cell killing",[1]; [3],-14.9%
same,"activity, negative = cell killing",[1]; [4],6.85%
same,Potency,astro,inactive
Cc1cc(=O)c(C(=O)N[C@@H](C(=O)N[C@@H]2C(=O)N3C(C(=O)O)=C(CSc4nnnn4C)CS[C@H]23)c2ccc(O)cc2)c[nH]1,"activity, negative = cell killing",[1]; [2],-7.34%
same,"activity, negative = cell killing",[1]; [3],13%
same,"activity, negative = cell killing",[1]; [4],-6.97%
same,Potency,astro,inactive
CNC(=O)OCc1cccc(COC(=O)NC)n1,"activity, negative = cell killing",[1]; [2],-20.8%
same,"activity, negative = cell killing",[1]; [3],4.88%
same,"activity, negative = cell killing",[1]; [6],-25.4%
same,Potency,astro,inactive
CCN(CC)C(=O)[C@]1(c2ccccc2)C[C@@H]1CN,"activity, negative = cell killing",[1]; [2],-4.91%
same,"activity, negative = cell killing",[1]; [3],-13.9%
same,"activity, negative = cell killing",[1]; [4],-22.9%
same,Potency,astro,inactive
CC(C)CN(C[C@@H](O)[C@H](Cc1ccccc1)NC(=O)O[C@@H]1CCOC1)S(=O)(=O)c1ccc(N)cc1,"activity, negative = cell killing",[1]; [2],-6.03%
same,"activity, negative = cell killing",[1]; [3],-14.3%
same,"activity, negative = cell killing",[1]; [4],-3.48%
same,Potency,astro,inactive
O=[N+]([O-])O[C@@H]1CO[C@H]2[C@@H]1OC[C@@H]2O,"activity, negative = cell killing",[1]; [2],-16.9%
same,"activity, negative = cell killing",[1]; [3],-5.25%
same,"activity, negative = cell killing",[1]; [6],-36.5%
same,Potency,astro,inactive
C[C@H](O)CN(C)C,"activity, negative = cell killing",[1]; [2],-3.73%
same,"activity, negative = cell killing",[1]; [3],-16.1%
same,"activity, negative = cell killing",[1]; [4],-13.2%
same,Potency,astro,inactive
COc1c(O[C@@H]2O[C@H](CO)[C@@H](O)[C@H](O)[C@H]2O)cc2c(c1OC)-c1ccc(SC)c(=O)cc1[C@@H](NC(C)=O)CC2,"activity, negative = cell killing",[1]; [7],-28.7%
same,"activity, negative = cell killing",[1]; [8],-5.86%
same,"activity, negative = cell killing","[1]; at 21.3 µM (top of the series), tumour line A",-6.81%
same,Potency,astro,inactive
CCCCCCCCCCCCCCCC(=O)OC[C@@H](O)[C@H]1OC[C@H](O)[C@H]1O,"activity, negative = cell killing",[1]; [2],-4.52%
same,"activity, negative = cell killing",[1]; [3],10.4%
same,"activity, negative = cell killing",[1]; [4],-6.66%
same,Potency,astro,inactive
CC(C)(Oc1ccc(C2CCCc3ccccc32)cc1)C(=O)O (configuration not stated),"activity, negative = cell killing",[1]; [2],-18.2%
same,"activity, negative = cell killing",[1]; [3],-16.7%
same,"activity, negative = cell killing",[1]; [6],-21.9%
same,Potency,astro,inactive
OC[C@H]1OC([S-])[C@H](O)[C@@H](O)[C@@H]1O.[Au+] (some centres not stated),"activity, negative = cell killing",[1]; [2],-5.43%
same,"activity, negative = cell killing",[1]; [3],-19.5%
same,"activity, negative = cell killing",[1]; [4],-19.6%
same,Potency,astro,inactive
